Several values for one entry are separate records, joined by “and”; a condition that tells them apart may be missing. Equal values may be shown once. Results filed as inconclusive are left out. Activity calls are given as the source filed them. Rule for the calls: active = hit-call score of the fitted dose curve at least 0.9, where 1 is the maximum; inconclusive = response in the unintended direction; inactive = score below 0.9.

Test system in the first test: not listed separately
The experiment in a line: ATG_XTT_Cytotoxicity: Cytotoxicity Assessment in the Attagene TRANS-FACTORIAL HepG2 Assay (AID 2283584). Put shortly: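 HepG2 cells transiently transfected with GAL4-UAS multiple reporter units, dosed 24 h; cytotoxicity read by XTT as loss of signal versus DMSO baseline.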
As for `C=CC(=O)OCCCCCC`, the compound was classed as inactive. Turning to `CCOc1ccc(NC(C)=O)cc1`, the compound was classed as inactive. Still for that read-out and setting: as for `CCOC(=O)C(=O)OCC`, the entry is “inactive”. On the same count and under the same terms, the entry for `CCCCCCCCCO` is “inactive”; for `Cc1cc(O)c2c(c1)C(=O)c1cc(O)cc(O)c1C2=O` it is “inactive”; for `O=Cc1ccccc1O` it is “inactive”. On to `CCCCCCOc1ccc(O)cc1`, for which the compound was classed as inactive. Still for that read-out and setting: the entry for `CCCCCc1cccc(=O)o1` is “inactive”; for `O=S1(=O)CC=CC1` it is “inactive”; for `CCCCCCC(O)CCOC(C)=O` (stereo not given) it is “inactive”. On the same count and under the same terms, as for `CCCO[Si](OCCC)(OCCC)OCCC`, the entry is “inactive”; as for `C=CC(C)CCCC(C)(C)O` (stereo not given), “inactive”; as for `CC1(C)CC(N)CC(C)(CN)C1` (stereo not given), “inactive”. The same measure, in the same setting: the entry for `CN(C)c1ccc(C=O)cc1` is “inactive”. With `CC(=O)C1=C(C)[C@@H]2C[C@@]3(C1)[C@H](C)CC[C@H]3C2(C)C`, the compound was classed as inactive.

`COc1ccc(OC)cc1`: the outcome was inactive. Same read-out and setting: as for `CC/C=C\CCOC(=O)C(C)C`, the entry is “inactive”. The same measure, in the same setting: the entry for `CCCCCCCCCCCCN1CCOCC1` is “inactive”; for `C=CCCCCCCCCC(=O)OCC` it is “inactive”. On the same count and under the same terms, as for `C=C/C(C)=C/C/C=C(\C)CCC=C(C)C`, the entry is “inactive”. In the case of `OC[C@@H](O)[C@H](O)[C@@H](O)[C@@H](O)CO`, the result was inactive. The same measure, in the same setting: as for `C=C1CC/C=C(\C)CC[C@@H]2[C@@H]1CC2(C)C`, the entry is “inactive”; as for `CC(C)C(=O)c1ccccc1`, “inactive”. Same read-out and setting: as for `CC(C)Cc1ccccc1`, the entry is “inactive”. On to `CC1=CC[C@@H]2C[C@H]1C2(C)C`, for which the compound was classed as inactive.

As to `N=C1N=C(N)c2ccccc21`, the compound was classed as inactive. Same read-out and setting: as for `CCCCN(CCO)CCO`, the entry is “inactive”.

Test system in the next test: not listed separately
The experiment in a line: TOX21_p53_BLA_p2_viability: Viability Assessment in the Tox21 HCT-116 p53 Agonism Beta-lactamase Assay, Phase 2 (AID 2283591).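 Note: compound exposure lasted 16 h at 37 °C; actives lower the ATP signal meaning cytotoxicity.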 The method, boiled down: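 HCT116 p53-bla cells, 4000/well, dosed after 5 h plating (217-fold dilution of DMSO stocks) and incubated 16 h at 37C. Viability taken as cellular ATP by CellTiter-Glo luminescence after 30 min RT; signal loss marks cytotoxicity.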
Consider `CNC(=C[N+](=O)[O-])NCCSCc1ccc(CN(C)C)o1`, for which the outcome was inactive. Still for that read-out and setting: as for `O=C(O)c1ccco1`, the entry is “inactive”; as for `C1=COCCC1`, “inactive”. The same measure, in the same setting: the entry for `CN(C)CCCNCCCN(C)C` is “inactive”. As for `CC(C)(C)c1cccc(O)c1`, the call was inactive.

Regarding `CCCCOC(=O)C(C)OC(=O)CCC` (stereo not given), the compound was called inactive. The same measure, in the same setting: as for `CCCCCCCC(=O)N(C)C`, the entry is “inactive”; as for `O=S(=O)(O)c1cc(S(=O)(=O)O)c2c(N=Nc3ccccc3)c(O)ccc2c1`, “inactive”; as for `CC(=O)OC(C)(C)C`, “inactive”. Broadly, the AC50 is the concentration at which the activity in the assay is half-maximal. As to `O=C(Nc1cccc(Cl)c1)OCC#CCCl`, the AC50 was 67.5 µM (active). As to `NCCCOCCOCCOCCCN`, the call was inactive. Still for that read-out and setting: the entry for `CC(C)N1C(=O)c2ccccc2C1=O` is “inactive”.

The target of the next test is Cellular tumor antigen p53 (Homo sapiens) (UniProt P04637). In words: TOX21_p53_BLA_p2_ratio: Tox21 HCT-116 p53 Agonism Beta-lactamase Assay, Ratio, Phase 2 (AID 2283592). The method, boiled down: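 First, HCT116 reporter cells settle for 5 h at 37C. Next, DMSO compound solutions are pinned in (217-fold dilution) and left 16 h. Finally, CCF4-AM substrate is loaded 2 h at room temperature and the 460/530 nm ratio read.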
Cellular tumor antigen p53 (Homo sapiens), sequence (P04637 whole entry, looked up): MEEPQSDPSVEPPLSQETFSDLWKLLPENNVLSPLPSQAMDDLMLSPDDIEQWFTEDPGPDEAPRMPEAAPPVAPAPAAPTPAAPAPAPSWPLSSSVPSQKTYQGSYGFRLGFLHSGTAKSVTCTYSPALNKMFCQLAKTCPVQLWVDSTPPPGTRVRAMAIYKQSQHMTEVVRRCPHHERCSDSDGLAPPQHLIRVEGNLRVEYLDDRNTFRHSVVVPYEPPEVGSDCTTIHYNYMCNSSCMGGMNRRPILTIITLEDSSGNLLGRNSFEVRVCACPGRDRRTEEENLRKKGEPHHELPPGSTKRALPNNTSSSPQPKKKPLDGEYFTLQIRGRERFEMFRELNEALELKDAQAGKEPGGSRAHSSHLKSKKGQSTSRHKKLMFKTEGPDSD
In the case of `CCOc1ccc(NC(C)=O)cc1`, the outcome was inactive. Same read-out and setting: as for `CNC(=C[N+](=O)[O-])NCCSCc1ccc(CN(C)C)o1`, the entry is “inactive”; as for `O=C(O)c1ccco1`, “inactive”; as for `CCOC(=O)C(=O)OCC`, “inactive”.

On to `C1=COCCC1`, for which the result was inactive.

As to `CCCCCCCCCO`, the result was inactive. With `Cc1cc(O)c2c(c1)C(=O)c1cc(O)cc(O)c1C2=O`, the AC50 is 6.55 µM (active) and 13.2 µM (active). For `CN(C)CCCNCCCN(C)C`, the result was inactive. Still for that read-out and setting: the entry for `O=Cc1ccccc1O` is “inactive”; for `CC(C)(C)c1cccc(O)c1` it is “inactive”. With `CCCCCCOc1ccc(O)cc1`, the AC50 is 34 µM (active).

As to `CCCCOC(=O)C(C)OC(=O)CCC` (stereo not given), the result was inactive. The same measure, in the same setting: the entry for `O=S1(=O)CC=CC1` is “inactive”; for `CCCCCCC(O)CCOC(C)=O` (stereo not given) it is “inactive”. Still for that read-out and setting: the entry for `CC1(C)CC(N)CC(C)(CN)C1` (stereo not given) is “inactive”. For the compound `CN(C)c1ccc(C=O)cc1`, the result was inactive.

Turning to `COc1ccc(OC)cc1`, the outcome was inactive. On the same count and under the same terms, the entry for `CC/C=C\CCOC(=O)C(C)C` is “inactive”. Regarding `CCCCCCCCCCCCN1CCOCC1`, the outcome was inactive. Same read-out and setting: the entry for `C=CCCCCCCCCC(=O)OCC` is “inactive”; for `CCCCCCCC(=O)N(C)C` it is “inactive”. As for `O=S(=O)(O)c1cc(S(=O)(=O)O)c2c(N=Nc3ccccc3)c(O)ccc2c1`, the outcome was inactive. For `OC[C@@H](O)[C@H](O)[C@@H](O)[C@@H](O)CO`, the outcome was inactive. In the case of `CC(=O)OC(C)(C)C`, the result was inactive. The same measure, in the same setting: as for `C=C1CC/C=C(\C)CC[C@@H]2[C@@H]1CC2(C)C`, the entry is “inactive”; as for `CC(C)Cc1ccccc1`, “inactive”. Take `O=C(Nc1cccc(Cl)c1)OCC#CCCl`: the AC50 is 19.9 µM (active). The same measure, in the same setting: the figure for `N=C1N=C(N)c2ccccc21` is 28.4 µM (active). With `CCCCN(CCO)CCO`, the result was inactive. Still for that read-out and setting: the entry for `NCCCOCCOCCOCCCN` is “inactive”; for `CC(C)N1C(=O)c2ccccc2C1=O` it is “inactive”.
